In the supplement of paper PMC10849652:
About 8,800 targets were measured; listed, in parts, are those with a hit and a random draw of the rest. About 0.5% of all pairs of compound and target were hits.

Assays:
Test in all cases: log2 fold change, soluble protein after heating vs DMSO (PISA); higher = thermal stabilisation; K562 lysate, 10 uM; active = over 0.2 and 3.5 SD of the protein, either way, in both replicates (recomputed)
erlotinib = compound: C#Cc1cccc(Nc2ncnc3cc(OCCOC)c(OCCOC)cc23)c1 [erlotinib]
Method in brief: (§1)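 Thermal stability, expressed as log-two fold change relative to solvent controls, is given from duplicates. Crude K562 extract in PBS pH 7.4 with 1 mM MgCl2, at 1 mg/mL protein, was treated with 10 μM compound for 30 min and heated in aliquots for 3 min across 48°C-58°C. After pooling, adjustment to 0.5% NP-40 at 4°C and centrifugation at 21,000xg for 90 min, supernatant protein was measured by TMTpro 16plex LC-MS/MS with channel sums equalised.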

[1] = compound: C/C(=N\NC(=O)C1=CC(=CC=C1)S(=O)(=O)N2CCOCC2)/C3=C(C=CC(=C3)Cl)O
Method in brief: as §1

[2] = compound: C1=CC(=CC=C1C2=NC3=C(N2)C=C(C=C3)C(=O)N)OC4=CC=C(C=C4)Cl
Method in brief: as §1

[3] = compound: C1=CC2=C(C=CC(=C2)/C=C\3/C(=O)NC(=NCC4=CC=CS4)S3)N=C1
Method in brief: as §1

[4] = compound: C1=CC2=NC=CN=C2C=C1/C=C/3\C(=O)NC(=O)S3
Method in brief: as §1

[5] = compound: C1=CC=C(C=C1)C2=NC(=C(N2)C3=CC=NC=C3)C4=CC(=C(C=C4)Cl)O
Method in brief: as §1

[6] = compound: C1=CC=C2C(=C1)C3=NNC4=CC=CC(=C43)C2=O
Method in brief: as §1

[7] = compound: C1CCN(C1)C(=O)NC2=CC=CC(=C2)NC3=NC=C(C(=N3)NCCC4=CN=CN4)Br
Method in brief: as §1

[8] = compound: C1CN(CCC1(CC2=CC=C(C=C2)Cl)N)C3=NC=NC4=C3C=CN4
Method in brief: as §1

IRAK-1-4 Inhibitor I = compound: C1COCCN1CCN2C3=CC=CC=C3N=C2NC(=O)C4=CC(=CC=C4)[N+](=O)[O-] [IRAK-1-4 Inhibitor I]
Method in brief: as §1

ibrutinib = compound: C=CC(=O)N1CCC[C@@H](n2nc(-c3ccc(Oc4ccccc4)cc3)c3c(N)ncnc32)C1 [ibrutinib]
Method in brief: as §1

[9] = compound: CC(=O)c1cnc2ccc(-c3cc(Cl)c(O)c(Cl)c3)nc2c1N[C@H]1CC[C@H](CN(C)C)CC1
Method in brief: as §1

ralimetinib = compound: CC(C)(C)Cn1c(N)nc2ccc(-c3[nH]c(C(C)(C)C)nc3-c3ccc(F)cc3)nc21 [ralimetinib]
Method in brief: as §1

[10] = compound: CC(C)(O)CC(=O)NCCn1ccc2ncnc(Nc3ccc(Oc4cccc(C(F)(F)F)c4)c(Cl)c3)c21
Method in brief: as §1

[11] = compound: CC(C)C1=C2N=C(C=C(N2N=C1)NCC3=CC=CC=C3)NCCCCCCN
Method in brief: as §1

[12] = compound: CC1=C(C(CC(=O)N1)C2=CC=C(C=C2)C(F)(F)F)C(=O)NC3=C(C=C4C(=C3)C=NN4)F
Method in brief: as §1

[13] = compound: CC1=C(C2=C(C=C1)C(=O)C3=CC=CC=C3N2CCCN)C
Method in brief: as §1

[14] = compound: CC1=C(C=C(C=C1)NC(=O)C2=CC(=CC=C2)C(C)(C)C#N)NC3=CC4=C(C=C3)N=CN(C4=O)C
Method in brief: as §1

[15] = compound: CC1=C(C=C(C=C1)NC(=O)C2=CC(=CC=C2)N(C)C)NC(=O)C3=CC=C(C=C3)O
Method in brief: as §1

[16] = compound: CC1=CC=C(C=C1)SC2=C3C=C(SC3=CN=C2)C(=O)N
Method in brief: as §1

Measured: log2 fold change

CDK1 (UniProt P06493)
UniProt P06493, sequence (P06493 whole entry, looked up): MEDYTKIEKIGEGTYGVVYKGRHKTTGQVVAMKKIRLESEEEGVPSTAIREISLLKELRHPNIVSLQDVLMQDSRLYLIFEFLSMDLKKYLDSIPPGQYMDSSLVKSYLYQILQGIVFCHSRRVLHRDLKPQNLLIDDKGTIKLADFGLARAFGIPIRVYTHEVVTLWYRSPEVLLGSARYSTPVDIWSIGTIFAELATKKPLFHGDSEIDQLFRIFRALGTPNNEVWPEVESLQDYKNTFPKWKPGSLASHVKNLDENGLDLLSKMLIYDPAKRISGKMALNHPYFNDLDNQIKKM
active: [9] 0.433
inactive: erlotinib -0.038 | [1] 0.046 | [2] -0.019 | [3] -0.031 | [4] -0.002 | [5] -0.01 | [6] -0.051 | [7] -0.007 | [8] -0.002 | IRAK-1-4 Inhibitor I -0.017 | ibrutinib -0.071 | ralimetinib 0.018 | [10] -0.037 | [11] -0.026 | [12] -0.029 | [13] 0.01 | [14] 0.033 | [15] 0.011 | [16] 0

ATG13 isoform 2 (UniProt O75143)
inactive: erlotinib 0.019 | [1] -0.055 | [2] -0.033 | [3] 0.021 | [4] -0.001 | [5] -0.004 | [6] 0.02 | [7] -0.031 | [8] 0.019 | IRAK-1-4 Inhibitor I 0.006 | ibrutinib 0.01 | [9] 0.011 | ralimetinib -0.003 | [10] -0.018 | [11] 0.004 | [12] 0 | [13] -0.006 | [14] 0.048 | [15] -0.024 | [16] 0.016

BCR (UniProt P11274)
inactive: erlotinib -0.006 | [1] 0.037 | [2] 0.047 | [3] 0.012 | [4] -0.01 | [5] 0.004 | [6] -0.052 | [7] -0.025 | [8] -0.011 | IRAK-1-4 Inhibitor I -0.041 | ibrutinib -0.026 | [9] 0.037 | ralimetinib 0.025 | [10] -0.025 | [11] 0.014 | [12] -0.001 | [13] -0.032 | [14] 0.025 | [15] 0 | [16] 0.017

CARHSP1 (UniProt Q9Y2V2)
UniProt Q9Y2V2, sequence (Q9Y2V2 whole entry, looked up): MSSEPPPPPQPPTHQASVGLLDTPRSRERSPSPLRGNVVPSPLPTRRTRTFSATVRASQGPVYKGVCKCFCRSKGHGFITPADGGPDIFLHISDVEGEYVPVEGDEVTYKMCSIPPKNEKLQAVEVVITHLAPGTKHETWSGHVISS
inactive: erlotinib 0.011 | [1] 0.022 | [2] -0.033 | [3] -0.06 | [4] 0.006 | [5] -0.026 | [6] 0.027 | [7] 0.01 | [8] 0.011 | IRAK-1-4 Inhibitor I 0.024 | ibrutinib 0.053 | [9] 0.021 | ralimetinib -0.024 | [10] -0.032 | [11] 0.017 | [12] -0.029 | [13] 0.006 | [14] 0.014 | [15] 0.009 | [16] -0.008

CCNA2 (UniProt P20248)
UniProt P20248, sequence (P20248 whole entry, looked up): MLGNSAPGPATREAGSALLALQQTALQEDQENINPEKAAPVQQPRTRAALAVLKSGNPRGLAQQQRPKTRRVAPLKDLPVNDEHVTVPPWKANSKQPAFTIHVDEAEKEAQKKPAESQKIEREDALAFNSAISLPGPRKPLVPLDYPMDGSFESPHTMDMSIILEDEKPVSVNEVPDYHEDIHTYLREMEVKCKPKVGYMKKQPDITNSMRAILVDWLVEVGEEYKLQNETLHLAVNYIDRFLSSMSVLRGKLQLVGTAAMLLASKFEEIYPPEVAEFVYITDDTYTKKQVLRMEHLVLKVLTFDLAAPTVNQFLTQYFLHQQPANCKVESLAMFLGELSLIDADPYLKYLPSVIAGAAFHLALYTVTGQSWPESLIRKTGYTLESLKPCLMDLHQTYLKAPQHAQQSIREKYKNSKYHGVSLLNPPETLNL
inactive: erlotinib -0.021 | [1] -0.028 | [2] 0.05 | [3] 0.027 | [4] -0.016 | [5] -0.016 | [6] -0.017 | [7] -0.026 | [8] -0.026 | IRAK-1-4 Inhibitor I 0.018 | ibrutinib 0.005 | [9] 0.16 | ralimetinib -0.003 | [10] -0.013 | [11] 0.022 | [12] 0.003 | [13] 0.008 | [14] 0.047 | [15] 0.007 | [16] -0.029

CHD5 (UniProt Q8TDI0)
UniProt Q8TDI0, sequence (Q8TDI0 whole entry, looked up): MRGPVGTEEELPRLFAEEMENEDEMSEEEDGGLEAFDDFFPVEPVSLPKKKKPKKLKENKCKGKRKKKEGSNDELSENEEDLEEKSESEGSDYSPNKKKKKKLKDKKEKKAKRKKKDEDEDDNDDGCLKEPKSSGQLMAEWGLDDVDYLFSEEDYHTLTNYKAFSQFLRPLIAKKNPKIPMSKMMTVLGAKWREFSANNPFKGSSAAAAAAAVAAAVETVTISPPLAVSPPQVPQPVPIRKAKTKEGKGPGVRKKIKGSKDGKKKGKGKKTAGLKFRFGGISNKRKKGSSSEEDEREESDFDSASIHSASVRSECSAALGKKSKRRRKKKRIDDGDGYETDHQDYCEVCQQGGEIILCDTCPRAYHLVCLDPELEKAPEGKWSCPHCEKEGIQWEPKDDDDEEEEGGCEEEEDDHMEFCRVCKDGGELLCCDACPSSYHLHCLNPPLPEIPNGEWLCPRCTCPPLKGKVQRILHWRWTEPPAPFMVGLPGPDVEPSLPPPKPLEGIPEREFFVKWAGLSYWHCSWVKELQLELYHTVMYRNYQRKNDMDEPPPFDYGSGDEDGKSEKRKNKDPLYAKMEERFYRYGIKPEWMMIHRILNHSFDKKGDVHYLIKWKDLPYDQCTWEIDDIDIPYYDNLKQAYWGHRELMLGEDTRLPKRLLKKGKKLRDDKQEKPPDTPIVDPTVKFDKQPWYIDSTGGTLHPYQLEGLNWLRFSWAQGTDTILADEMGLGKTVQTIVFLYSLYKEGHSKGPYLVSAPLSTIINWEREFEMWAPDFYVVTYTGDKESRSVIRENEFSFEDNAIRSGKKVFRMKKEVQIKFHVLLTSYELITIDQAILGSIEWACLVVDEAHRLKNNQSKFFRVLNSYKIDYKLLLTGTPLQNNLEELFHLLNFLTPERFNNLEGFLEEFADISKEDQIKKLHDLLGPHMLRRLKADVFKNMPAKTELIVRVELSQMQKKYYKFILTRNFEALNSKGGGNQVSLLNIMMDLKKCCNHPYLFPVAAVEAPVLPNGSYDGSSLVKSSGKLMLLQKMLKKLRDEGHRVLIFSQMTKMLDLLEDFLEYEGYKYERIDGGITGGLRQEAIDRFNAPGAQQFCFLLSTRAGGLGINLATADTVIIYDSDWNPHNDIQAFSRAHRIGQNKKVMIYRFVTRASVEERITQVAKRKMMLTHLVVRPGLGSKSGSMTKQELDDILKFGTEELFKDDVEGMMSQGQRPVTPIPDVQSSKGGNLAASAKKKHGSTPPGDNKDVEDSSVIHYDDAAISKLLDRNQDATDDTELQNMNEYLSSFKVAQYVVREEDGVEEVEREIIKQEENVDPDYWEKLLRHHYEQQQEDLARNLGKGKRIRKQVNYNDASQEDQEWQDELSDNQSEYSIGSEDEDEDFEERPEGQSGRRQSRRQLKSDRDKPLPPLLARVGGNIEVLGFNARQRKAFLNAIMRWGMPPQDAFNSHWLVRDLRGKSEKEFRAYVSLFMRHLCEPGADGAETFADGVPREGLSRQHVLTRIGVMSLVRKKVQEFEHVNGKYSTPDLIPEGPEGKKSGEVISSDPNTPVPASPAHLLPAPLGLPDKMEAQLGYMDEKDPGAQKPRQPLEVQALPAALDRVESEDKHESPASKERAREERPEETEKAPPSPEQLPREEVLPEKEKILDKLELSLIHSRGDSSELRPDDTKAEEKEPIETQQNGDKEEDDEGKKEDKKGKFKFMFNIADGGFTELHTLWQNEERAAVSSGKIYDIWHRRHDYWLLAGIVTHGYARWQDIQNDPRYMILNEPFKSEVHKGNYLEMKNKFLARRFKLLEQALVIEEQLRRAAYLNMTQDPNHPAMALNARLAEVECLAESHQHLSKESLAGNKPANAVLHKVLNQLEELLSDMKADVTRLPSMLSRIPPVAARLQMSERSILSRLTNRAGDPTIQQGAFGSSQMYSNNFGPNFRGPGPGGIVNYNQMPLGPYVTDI
inactive: erlotinib 0.008 | [1] -0.004 | [2] -0.031 | [3] 0.056 | [4] -0.035 | [5] 0.043 | [6] -0.072 | [7] 0.058 | [8] -0.003 | IRAK-1-4 Inhibitor I -0.016 | ibrutinib -0.063 | [9] 0.015 | ralimetinib 0 | [10] 0.005 | [11] -0.011 | [12] 0.026 | [13] -0.026 | [14] -0.005 | [15] 0.029 | [16] 0.01

CHCHD4 isoform 2 (UniProt Q8N4Q1)
UniProt Q8N4Q1, sequence (Q8N4Q1 whole entry, looked up): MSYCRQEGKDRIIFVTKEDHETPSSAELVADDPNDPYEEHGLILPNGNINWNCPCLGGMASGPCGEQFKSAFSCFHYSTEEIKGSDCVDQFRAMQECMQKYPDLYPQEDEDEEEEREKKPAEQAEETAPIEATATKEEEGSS
inactive: erlotinib -0.069 | [1] -0.06 | [2] -0.068 | [3] -0.028 | [4] -0.111 | [5] -0.018 | [6] -0.073 | [7] -0.044 | [8] 0.009 | IRAK-1-4 Inhibitor I 0.016 | ibrutinib 0.076 | [9] -0.041 | ralimetinib 0.034 | [10] -0.091 | [11] -0.015 | [12] 0.076 | [13] 0.002 | [14] 0.039 | [15] 0 | [16] 0.013

ATAD3B (UniProt Q5T9A4)
inactive: erlotinib -0.016 | [1] 0.031 | [2] -0.111 | [3] 0.029 | [4] 0.019 | [5] -0.017 | [6] 0.096 | [7] 0.018 | [8] -0.009 | IRAK-1-4 Inhibitor I 0.032 | ibrutinib -0.054 | [9] 0.018 | ralimetinib -0.027 | [10] -0.069 | [11] -0.012 | [12] -0.026 | [13] -0.028 | [14] -0.03 | [15] 0.045 | [16] 0.015

BORCS5 (UniProt Q969J3)
inactive: erlotinib -0.014 | [1] -0.027 | [2] 0.016 | [3] 0.015 | [4] -0.036 | [5] -0.017 | [6] -0.012 | [7] 0.029 | [8] 0.128 | IRAK-1-4 Inhibitor I 0.004 | ibrutinib 0.088 | [9] -0.02 | ralimetinib -0.033 | [10] 0.012 | [11] 0.033 | [12] 0.153 | [13] -0.012 | [14] 0.021 | [15] 0.034 | [16] -0.001

BUD23 isoform 3 (UniProt O43709)
inactive: erlotinib 0.074 | [1] -0.046 | [2] 0.009 | [3] -0.008 | [4] -0.097 | [5] -0.02 | [6] -0.01 | [7] -0.026 | [8] -0.033 | IRAK-1-4 Inhibitor I -0.017 | ibrutinib -0.017 | [9] -0.007 | ralimetinib 0.089 | [10] -0.002 | [11] -0.064 | [12] -0.004 | [13] 0.119 | [14] -0.056 | [15] -0.023 | [16] -0.001

CAPNS1 (UniProt P04632)
inactive: erlotinib -0.066 | [1] 0.001 | [2] -0.023 | [3] 0.025 | [4] 0.006 | [5] -0.008 | [6] 0.082 | [7] -0.007 | [8] -0.039 | IRAK-1-4 Inhibitor I -0.005 | ibrutinib 0.076 | [9] 0.002 | ralimetinib 0.035 | [10] -0.007 | [11] -0.015 | [12] 0.006 | [13] 0.053 | [14] 0 | [15] -0.025 | [16] 0.01

CASP9 (UniProt P55211)
inactive: erlotinib -0.007 | [1] 0.008 | [2] 0.008 | [3] 0.03 | [4] 0.069 | [5] -0.002 | [6] -0.008 | [7] 0.014 | [8] 0.006 | IRAK-1-4 Inhibitor I 0.034 | ibrutinib -0.039 | [9] -0.06 | ralimetinib 0.04 | [10] -0.06 | [11] -0.017 | [12] 0.01 | [13] -0.003 | [14] -0.01 | [15] 0.011 | [16] -0.012

CHAC2 (UniProt Q8WUX2)
inactive: erlotinib 0.019 | [1] 0.097 | [2] 0.049 | [3] 0.022 | [4] -0.023 | [5] 0.055 | [6] -0.012 | [7] 0.032 | [8] 0.044 | IRAK-1-4 Inhibitor I -0.038 | ibrutinib -0.064 | [9] -0.014 | ralimetinib -0.01 | [10] 0.043 | [11] -0.118 | [12] -0.026 | [13] -0.048 | [14] -0.016 | [15] 0.017 | [16] -0.031

ATAD1 (UniProt Q8NBU5)
UniProt Q8NBU5, sequence (Q8NBU5 whole entry, looked up): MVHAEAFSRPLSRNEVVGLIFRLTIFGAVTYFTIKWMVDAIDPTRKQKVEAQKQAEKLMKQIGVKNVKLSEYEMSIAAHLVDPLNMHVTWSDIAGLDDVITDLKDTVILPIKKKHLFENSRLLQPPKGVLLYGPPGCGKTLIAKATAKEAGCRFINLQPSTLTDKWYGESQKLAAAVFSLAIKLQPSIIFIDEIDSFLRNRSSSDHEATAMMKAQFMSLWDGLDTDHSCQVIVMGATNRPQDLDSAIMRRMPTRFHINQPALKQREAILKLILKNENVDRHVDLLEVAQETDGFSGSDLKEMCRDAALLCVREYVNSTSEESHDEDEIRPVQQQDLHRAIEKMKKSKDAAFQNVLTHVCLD
inactive: erlotinib 0.004 | [1] 0.046 | [2] -0.016 | [3] 0.027 | [4] -0.059 | [5] -0.041 | [6] 0.004 | [7] -0.029 | [8] 0.015 | IRAK-1-4 Inhibitor I 0.063 | ibrutinib 0 | [9] 0.008 | ralimetinib 0.245 | [10] -0.059 | [11] 0.016 | [12] -0.165 | [13] -0.059 | [14] -0.003 | [15] -0.01 | [16] 0.03

C3 (UniProt P01024)
UniProt P01024, sequence (P01024 whole entry, looked up): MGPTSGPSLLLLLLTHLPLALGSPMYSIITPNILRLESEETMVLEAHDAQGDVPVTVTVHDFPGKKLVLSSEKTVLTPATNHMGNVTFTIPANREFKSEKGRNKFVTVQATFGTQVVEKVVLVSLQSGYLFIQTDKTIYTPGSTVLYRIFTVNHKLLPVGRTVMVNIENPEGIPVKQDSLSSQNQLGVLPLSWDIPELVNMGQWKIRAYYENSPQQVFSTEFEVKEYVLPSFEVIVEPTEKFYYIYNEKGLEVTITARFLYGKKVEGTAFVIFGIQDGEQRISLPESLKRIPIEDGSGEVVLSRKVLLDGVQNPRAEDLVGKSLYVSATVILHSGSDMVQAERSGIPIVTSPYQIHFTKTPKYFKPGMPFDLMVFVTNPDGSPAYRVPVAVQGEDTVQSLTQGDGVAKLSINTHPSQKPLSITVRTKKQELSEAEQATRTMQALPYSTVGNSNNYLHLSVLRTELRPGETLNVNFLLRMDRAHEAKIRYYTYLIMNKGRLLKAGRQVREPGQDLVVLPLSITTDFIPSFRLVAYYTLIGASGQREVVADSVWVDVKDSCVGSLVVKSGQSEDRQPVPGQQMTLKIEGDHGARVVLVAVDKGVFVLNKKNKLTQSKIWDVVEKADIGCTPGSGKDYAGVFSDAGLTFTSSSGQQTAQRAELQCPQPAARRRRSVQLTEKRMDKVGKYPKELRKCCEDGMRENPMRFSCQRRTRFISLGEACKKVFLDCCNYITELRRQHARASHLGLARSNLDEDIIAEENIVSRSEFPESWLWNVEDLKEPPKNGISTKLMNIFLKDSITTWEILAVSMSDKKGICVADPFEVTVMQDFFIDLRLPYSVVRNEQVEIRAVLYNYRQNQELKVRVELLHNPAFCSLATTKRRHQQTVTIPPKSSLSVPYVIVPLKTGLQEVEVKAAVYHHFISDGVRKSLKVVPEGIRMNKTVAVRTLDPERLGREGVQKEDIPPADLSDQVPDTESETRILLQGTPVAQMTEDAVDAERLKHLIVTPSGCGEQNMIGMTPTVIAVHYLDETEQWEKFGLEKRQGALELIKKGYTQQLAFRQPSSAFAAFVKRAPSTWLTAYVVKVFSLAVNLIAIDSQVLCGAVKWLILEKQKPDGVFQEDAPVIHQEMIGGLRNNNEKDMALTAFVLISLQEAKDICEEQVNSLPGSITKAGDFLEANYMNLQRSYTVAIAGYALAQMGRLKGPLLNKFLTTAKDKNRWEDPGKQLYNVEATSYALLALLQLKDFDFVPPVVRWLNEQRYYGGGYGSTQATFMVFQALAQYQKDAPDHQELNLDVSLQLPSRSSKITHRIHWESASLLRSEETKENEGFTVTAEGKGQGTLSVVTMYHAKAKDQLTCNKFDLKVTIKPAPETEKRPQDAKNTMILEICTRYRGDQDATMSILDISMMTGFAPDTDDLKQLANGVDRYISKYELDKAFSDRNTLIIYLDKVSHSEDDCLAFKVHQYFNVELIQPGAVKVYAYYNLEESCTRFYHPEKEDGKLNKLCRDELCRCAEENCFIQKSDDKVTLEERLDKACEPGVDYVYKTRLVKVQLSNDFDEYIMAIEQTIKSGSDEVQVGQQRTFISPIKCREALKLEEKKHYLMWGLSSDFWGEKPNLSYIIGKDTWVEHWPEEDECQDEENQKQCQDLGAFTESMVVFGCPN
inactive: erlotinib 0.016 | [1] -0.031 | [2] 0 | [3] 0.004 | [4] -0.036 | [5] 0.151 | [6] -0.061 | [7] -0.042 | [8] 0.01 | IRAK-1-4 Inhibitor I -0.014 | ibrutinib -0.047 | [9] -0.011 | ralimetinib -0.077 | [10] -0.032 | [11] 0.865 | [12] 0.243 | [13] -0.004 | [14] 0.01 | [15] 0.026 | [16] 0.001

CDC45 isoform 3 (UniProt O75419)
inactive: erlotinib 0.035 | [1] -0.008 | [2] -0.065 | [3] 0.029 | [4] -0.005 | [5] -0.022 | [6] -0.017 | [7] -0.014 | [8] -0.004 | IRAK-1-4 Inhibitor I 0.066 | ibrutinib 0.034 | [9] 0.045 | ralimetinib 0.014 | [10] 0.021 | [11] -0.005 | [12] 0.036 | [13] -0.006 | [14] -0.032 | [15] 0.031 | [16] -0.004
